Hsp90 Hop PPI: changes Hsp90-Hop TPR2A binding signal, up or down; AlphaScreen TPR2A-His6 binding biotin-Hsp90 C-terminal peptide; Potency, µM (series often up to 57 µM), without a hit: at the top dose activity change, negative = inhibition; hit rate 0.44% among 71,000; active means well fitted curve in either direction with a large enough effect; inconclusive means small, poorly fitted or top-dose-only effect, or another doubt
FLuc inh: firefly luciferase inhibition; P08659; purified firefly luciferase, luminescence, 8 min; Potency, µM (doses to about 57.1 µM), for inactives: at the highest dose activity change, negative = inhibition, most hits filed as inhibitors; hit rate 2.2% among 72,000; further: nearly all actives have a fitted effect of over 40% in size
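Substrate buffer containing 10 uM ATP (pH 7.2 imidazole, Mg2+, KCl, detergent, BSA) is dispensed, compound pinned in, then luciferase/luciferin detector mix added. After 8 min at ambient temperature, light output is measured.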
ERK AVP block: inhibitors of vasopressin-stimulated ERK signaling pathway; HEK293-V1b, vasopressin-stimulated pERK AlphaScreen; Potency, µM (titrated, usually from 57.5 µM), for inactives: at the top dose activity, negative = inhibition, hits mostly inhibitors; hit rate 0.99% among 72,000; further: nearly all actives have a fitted effect of over 55% in size
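Overnight-seeded V1b-HEK293 cells in 1% FBS got compound, then vasopressin (25 nM final, 5 min, 37C), then lysis buffer. AlphaScreen detection of phospho-ERK; activity normalized to basal and full-stimulation controls.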
Tau filament bind: binders of human tau filaments; Potency, µM (top dose mostly 57.1 µM), for inactives: top-dose activity change, negative = inhibition; recombinant tau filaments, thioflavin S fluorescence, 15 h; filaments grown with octadecylsulfate alongside compound; AID 596; hit rate 2% among 71,000; P10636;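 further: actives lower thioflavin S fluorescence by blocking filaments or displacing dye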
Target sequence (P10636 whole entry, looked up): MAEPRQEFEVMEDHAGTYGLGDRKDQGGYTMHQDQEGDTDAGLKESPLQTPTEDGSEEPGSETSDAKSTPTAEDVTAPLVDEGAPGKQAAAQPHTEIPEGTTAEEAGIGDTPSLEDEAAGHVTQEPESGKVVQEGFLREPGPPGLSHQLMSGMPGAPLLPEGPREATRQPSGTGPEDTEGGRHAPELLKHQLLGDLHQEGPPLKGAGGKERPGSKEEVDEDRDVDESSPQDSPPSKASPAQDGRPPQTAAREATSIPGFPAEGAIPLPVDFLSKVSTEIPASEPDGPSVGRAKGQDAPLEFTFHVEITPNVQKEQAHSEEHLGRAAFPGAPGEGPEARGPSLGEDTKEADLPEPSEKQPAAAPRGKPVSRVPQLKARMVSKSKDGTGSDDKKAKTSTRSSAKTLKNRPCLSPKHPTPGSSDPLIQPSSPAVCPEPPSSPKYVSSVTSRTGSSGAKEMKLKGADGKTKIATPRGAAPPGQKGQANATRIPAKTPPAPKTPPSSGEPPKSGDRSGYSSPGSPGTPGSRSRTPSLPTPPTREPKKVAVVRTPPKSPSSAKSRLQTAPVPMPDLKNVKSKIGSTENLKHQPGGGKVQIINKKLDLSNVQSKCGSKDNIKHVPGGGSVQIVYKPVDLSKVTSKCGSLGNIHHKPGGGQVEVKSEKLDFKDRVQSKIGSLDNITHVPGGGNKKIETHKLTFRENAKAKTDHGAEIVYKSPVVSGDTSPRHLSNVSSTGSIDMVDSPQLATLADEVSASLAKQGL
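His-tagged recombinant human tau (exons 2, 3 and 10 included), 1 uM, was induced to fibrillize by 30 uM sodium octadecylsulfate with compound present. After 15 h at 37 C, thioflavine S fluorescence (ex 450, em 510 nm) was read.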
PK Bst: alters activity of Bacillus stearothermophilus pyruvate kinase | purified pyruvate kinase, luminescence ATP production; ribose 5-phosphate activator present at AC10 | AID 361 | hit rate 1.2% among 51,000 | Potency, µM; in the data active means potency below about 11 µM; inconclusive means mostly about 12 µM to 25 µM;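 the screen sought inhibitors and activators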;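 further: scaled between full activation by ribose 5 phosphate and full inhibition by luteolin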
15-hLO inh: 15-hLO (ALOX15) enzyme inhibition | purified 15hLO-1, xylenol orange hydroperoxide absorbance | hit rate 1.4% among 74,000 | Potency, µM (top dose mostly 57.1 µM), for inactives: top-dose activity change, negative = inhibition, usual class: inhibitors; further: nearly all actives have a fitted effect of over 55% in size
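Purified human 15hLO-1 (40 nM final) in 25 mM Hepes pH 7.5, 0.01% Triton X-100 was preincubated with compound 15 min at room temperature, then reacted 6 min with 50 uM arachidonic acid; hydroperoxide detected by Fe-XO, 573/405 nm absorbance ratio.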
Active calls of the source: *; i = inactive; ? = inconclusive; . = no result given; ! = not active in a repeat; [ ] = another dose, or the depositor's remark. Compounds with a hit are over-represented: about 6.1% of the library has one in this group of screens. Unless noted, the call rests on the fitted dose curve; in most records, active means well fitted curve in the direction sought with a large enough effect; inconclusive means small, poorly fitted or top-dose-only effect, or another doubt; inactive means no such curve, though single readings can be large; an effect the other way counts as inactive or inconclusive. Unless noted, on the % scale 0 is the no-effect control and ±100 the full control effect; potency means the concentration at half of the fitted maximal effect.

SMILES | Hsp90 Hop PPI | FLuc inh | ERK AVP block | Tau filament bind | PK Bst | 15-hLO inh
O=c1c2ccccc2sn1-c1ccc(S(=O)(=O)N2CCCCC2)cc1 | -9% | -7% | -9% | 6% | >57 | ?
CC(=O)[C@@]1(N=Nc2ccc(S(N)(=O)=O)cc2)CCOC1=O | -2%[11 µM] | 1%[11.4 µM] | -23%[11.5 µM] | 9%[11.4 µM] | . | -5%[11.4 µM]
COC(=O)c1ccc(C(=O)Nc2ccc(N)cc2N)cc1 | -19% | -4% | 30% | 13µM* | >57 | -23%
Cc1cccc(-c2noc(-c3ccccc3C(=O)NCC3CCCO3)n2)c1 (stereo not given) | 4% | 16µM* | -11% | -10% | . | 3%
O=C(Nc1nc2c(s1)CCCC2)c1cccs1 | 0% | 5µM* | 6% | -1% | 9.7* | -21%
O=C(NCCCN1CCOCC1)c1cc(-c2ccc3c(c2)OCO3)nc2ccccc12 | -5%[2.3 µM] | -17% | -14% | -6% | . | ?
N#C/C(=C\c1ccc(O)c(O)c1)C(=O)c1ccc(O)c(O)c1 | ? | -5% | ? | 3% | . | 4µM*
CC(=O)c1c(C)[nH]c(C(=O)OCc2nnc(-c3ccccc3)o2)c1C | -1% | -15% | 25µM* | 353% | >57 | 14%
COc1ccc(C(=O)Nc2nc3ccccc3[nH]2)cc1OC | -7% | 25µM* | -3% | 6% | i | -9%
CS(=O)(=O)Nc1cccc(-c2cncnc2Nc2ccc(F)cc2)c1 | 1% | -1%[2.29 µM] | 3% | 0% | . | ?
COC(=O)/C=c1/sc2n(c1=O)CCN=2 | 0% | 1% | 2% | -3% | >57 | -3%
CC(=O)n1nc(-c2ccco2)nc1SCc1ccccc1 | -29% | -17% | ? | 25µM* | . | 4µM*
Cc1ccc2oc(-c3ccc(NC(=O)c4cccnc4)cc3)nc2c1 | 0% | -11% | -18% | 134% | . | -2%
COc1ccc(Oc2ncc3nc(-c4ccc(F)cc4)c(=O)n(CCC#N)c3n2)cc1 | -4% | -1%[11.4 µM] | -10% | -11% | . | 5%
COc1ccccc1OC[C@H](O)COC(N)=O | -5%[26 µM] | 10%[25.5 µM] | 14%[25.7 µM] | 9%[25.6 µM] | . | 14%[25.6 µM]
COc1cc(O)c(C(=O)/C=C/c2ccc(O)c(OC)c2)c(OC)c1 | . | . | 4% | . | . | -40%
CC(=O)Nc1cc(CN2CCCCC2)c(O)c2ncccc12 | 4µM* | 0%[11.4 µM] | 29%[11.5 µM] | -13%[11.4 µM] | . | 52%[11.4 µM]
CCCSc1nc(C)c(-c2csc(C(C#N)=C3CCCC3)n2)cc1C#N | 9% | 0% | 9% | 16µM* | >57 | ?
C#CCCCO/N=C1/C[C@@H](O)[C@@H](O)[C@@H]2[C@@H]3C(=O)N(C[C@@H]4CCCO4)C(=O)[C@H]3CC[C@H]12 | . | -1%[11.4 µM] | 14%[11.5 µM] | . | . | -14%[11.4 µM]
Cc1ccc(-n2nc(-c3ccc(N)cc3)cc2N)cc1 | -3%[2.3 µM] | -1% | -25% | 7.9µM* | . | -2%
O=C(Nc1ccc2c(c1)oc1ccccc12)N1CCOCC1 | -1% | 20µM* | 10% | 3% | ? | 6%
O=C1NC(=S)S/C1=C1\Sc2ccccc2N1CCCS(=O)(=O)O | -7% | 1% | -22% | 48% | 7.7* | ?
COc1ccccc1N1CCN(C(=O)c2ccc3nc(-c4ccco4)c(-c4ccco4)nc3c2)CC1 | -19% | -5% | 16µM* | 3.2µM* | >57 | 20µM*
CCOC(=O)C1=C(C)N=c2s/c(=C/c3ccco3)c(=O)n2C1c1cccc(OC)c1 (stereo not given) | -27% | -2% | ? | 3.2µM* | . | 16µM*
O=C1Cc2c([nH]c3ccc(Br)cc23)-c2ccccc2N1 | -1% | ? | -46% | 32µM*! | . | -11%[25.6 µM]
SMILES | Hsp90 Hop PPI | FLuc inh | ERK AVP block | Tau filament bind | PK Bst | 15-hLO inh
O=S(=O)(Cc1nc2ccccc2s1)c1ccccc1 | 0% | -13% | -12% | -9% | >57 | 0%
O=C(Nc1ccc2c(c1)OCO2)c1ccc(Br)c(S(=O)(=O)N2CCCC2)c1 | -6% | -11% | ? | -10% | >57 | -15%
O=C(c1csnn1)N1CCC[C@@]2(CCN(Cc3ccccc3)C2)C1 | -3% | 1%[11.4 µM] | 2% | -4% | . | 1%
CC(=O)Nc1cccc(NC(=O)c2ccco2)c1 | . | . | . | . | . | 1%
O=C1OCCC1Sc1nnc(-c2ccccc2)o1 (stereo not given) | 6% | -15% | ? | 12% | 8.8* | -2%
C=CC(C1=CC(=O)C(OC)=CC1=O)c1ccc(O)cc1 (stereo not given) | . | . | 25% | . | . | 25µM*
COc1ccc(C(=O)N2CCC3(CCCN(C)C3)CC2)cc1 | -3% | 0%[11.4 µM] | -4% | -1% | . | 6%
Oc1cc(O)cc(/C=C\c2ccc(O)c(O)c2)c1 | ? | 13µM* | -3% | ? | . | 0.79µM*
N[C@H](C(=O)O)[C@H](O)C(=O)O | 3% | 3% | 5% | 12% | . | -13%[25.6 µM]
Cc1[nH]c2ccccc2c1-c1cc(-c2cc(-c3c(C)[nH]c4ccccc34)nc(N)n2)nc(N)n1 | -2%[11 µM] | 4%[11.4 µM] | 0%[11.5 µM] | -4%[11.4 µM] | . | -4%[11.4 µM]
COc1ccc(NC(=O)c2cc3ccccc3o2)cc1 | 0% | 6.3µM* | -7% | 24% | . | -5%
O=C(COc1ccc(Cl)cc1)Nc1nc(-c2cccs2)cs1 | 17% | -5% | 25µM* | 33% | . | -24%
C=CCN1C(=NC(=O)CCCC(=O)O)SC2CS(=O)(=O)CC21 (stereo not given) | -2% | 1% | -4% | -26% | >57 | 8%
COC(=O)c1c(-c2cccs2)csc1NC(=O)c1cccnc1 | ? | -17% | -1% | 20% | 7.7* | -15%
CCc1cc(=O)oc2cc(C)c(CN3CCCC3)c(O)c12 | . | 2%[25.5 µM] | . | . | >26 | .
O=C1C(Cl)=C(Sc2nnc3c4ccccc4c4ccccc4c3n2)C(=O)c2ccccc21 | -13%[11 µM] | 0%[11.4 µM] | 28%[11.5 µM] | 107%[11.4 µM] | . | -23%[11.4 µM]
C=CCSC1=N/C(=C\C=C\c2ccco2)C(=O)S1 | ? | -3% | ? | 10µM* | . | 20µM*
CC(=O)C1CCC2C3CC(C)C4=CC(=O)CC[C@@]4(C)C3C(O)C[C@@]12C (stereo not given in full) | . | . | -5% | . | . | 7%
N#Cc1cc2c(nc1SCc1nc3ccccc3[nH]1)CCC2 | 12% | 4µM* | ? | 32µM* | 6* | 16µM*
Cc1ccc(N2C(=O)c3oc4ccccc4c(=O)c3C2c2cccc(O)c2)nc1 (stereo not given) | -10% | 0% | ? | 25µM* | . | ?
NC(N)=NCCCCN=C(N)N | ? | 1% | 6% | 32µM*! | . | ?
COCCn1c(COC)nc2ccccc21 | -5% | 4% | 1% | -4% | >57 | -1%
NC(=O)c1cc(Br)cc2c3c([nH]c12)CCCC3 | -7% | -2% | ? | i | 0.69* | 7.9µM*
O=C(O)c1cc(S(=O)(=O)Nc2cccc(Cl)c2)ccc1O | . | . | . | . | . | -6%
CC(=O)O[C@H]1C(=O)[C@@]2(C)[C@H]([C@H](OC(=O)c3ccccc3)[C@]3(O)C[C@H](OC(=O)[C@H](O)[C@@H](NC(=O)c4ccccc4)c4ccccc4)C(C)=C1C3(C)C)[C@]1(OC(C)=O)CO[C@@H]1C[C@@H]2O | -2% | 16µM* | 13% | -24% | . | -2%
N#Cc1cc2c(nc1SCc1cccnc1)CCC2 | 4% | 1% | -16% | 4% | >57 | 0%
O=C(CSc1ccc(-c2ccc(F)cc2)nn1)N1CCCCC1 | -2% | -4% | -19% | 0% | >11 | -5%

Screening data (PubChem BioAssay)
